This is a sample that favours compounds with a hit; in the whole collection about 5.3% have one here.
HIF act – HIF pathway transcriptional activators, primary screen, cell-based, U2OS HRE-luciferase, luminescence; activation, % at 7.5 µM (by protocol); 300,000 compounds, 0.32% hits; U2OS HRE-luciferase reporter; normalized: DMSO 0%, desferrioxamine 100%;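 active = mean activation of at least 10% of the iron chelator positive control signal, with at least half of replicates also reaching 10%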
M18AAP inhibitor – PfM18AAP inhibitors, malaria aminopeptidase, primary screen, biochemical, QFRET, recombinant enzyme | AID 1822, 2009 | M18 aspartyl aminopeptidase (Plasmodium falciparum 3D7) | inhibition, % at 7.35 µM | 290,000 compounds, 1.2% hits | H-Glu-NHMec fluorogenic cleavage;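 active = inhibition above the campaign mean inhibition over all tested compounds plus 3 SD, cut at about 28% in these data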
Mot1-301 SUMO – yeast Mot1-301 growth rescue at high temperature, primary screen, SUMOylation pathway inhibitor project, S. cerevisiae, ATP luminescence, 38.5C. growth rescue, % at 18.8 µM. S. cerevisiae Mot1-301 growth rescue; percent above DMSO median, 100 means doubled. 320,000 compounds, 1% hits;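 active = every valid replicate shows activation above 250% relative to neutral control wells; inactive = the rest, any valid replicate at or below 250%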
ALR inh – inhibitors of human ALR sulfhydryl oxidase, primary screen, biochemical, H2O2 detection, HRP-luminol luminescence, single point; 290,000 compounds, 3.8% hits; AID 485317, 2010; inhibition, % (concentration not given with the values); FAD-linked sulfhydryl oxidase ALR (Homo sapiens), P55789; purified ALR, DTT oxidation;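 active = mean replicate inhibition above about 79%, with every replicate also reaching it, limit read from the data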
Target sequence (P55789 whole entry, looked up): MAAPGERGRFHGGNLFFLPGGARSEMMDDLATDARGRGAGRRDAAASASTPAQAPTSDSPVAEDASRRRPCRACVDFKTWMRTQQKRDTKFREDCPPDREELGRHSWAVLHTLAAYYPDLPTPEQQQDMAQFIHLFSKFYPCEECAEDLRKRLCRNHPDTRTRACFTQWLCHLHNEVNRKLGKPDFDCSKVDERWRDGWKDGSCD
Numbers stand for hits; i = inactive; nt = no result shown; + = active, no number.

SMILES	HIF act	M18AAP inhibitor	Mot1-301 SUMO	ALR inh
CC(=O)NNC(=S)NCCc1ccccc1	i	29.6	i	i
CC1=C(C(=O)N2CCOCC2)C(c2ccc(C)cc2)NC(=S)N1 (configuration not stated)	i	i	i	i
O=C(O)CC12CC3CC(C1)CC(n1ncc(NCc4ccccc4)c(Cl)c1=O)(C3)C2	i	i	i	i
CCOc1ccc(NC(=O)COc2ccc(C(=O)NCc3cccc(OC)c3)cc2OC)cc1	nt	nt	i	i
O=C(C[n+]1ccccc1)N/N=C/c1ccc(C(=O)O)cc1	nt	nt	i	i
COc1ccc(-c2csc(NC(=O)Nc3ccccc3)n2)cc1	i	i	i	i
CCCCCOc1ccc(CSC(=N)N)cc1[N+](=O)[O-]	i	i	i	98.7
CCOc1ccc2[nH]cc(C(=O)NCCCN3CCOCC3)c(=O)c2c1	i	i	i	nt
Cc1ccccc1OCC(=O)Nc1ccccc1C(=O)N1CCCCC1	i	i	i	86
COc1ccc(/C=N/N2CCN(c3ccccc3OC)CC2)cc1OC	i	i	i	i
CC(C)(C)NC(=S)Nc1ccc(Nc2ccccc2)cc1	i	i	i	99.2
CC(CC(=O)NCCc1ccc(Cl)cc1)S(=O)(=O)c1ccc2c(c1)NC(=O)CO2 (configuration not stated)	i	i	i	i
O=C(NC1CCCC1)c1ccc(CS(=O)(=O)Cc2ccccc2Cl)o1	i	i	i	i
Cc1ccc2nc(NCc3ccccc3)[nH]c2c1	i	i	i	99
O=C(O)/C=C/C(=O)Nc1ccc(Cc2ccc(NC(=O)/C=C/C(=O)O)cc2)cc1	i	i	i	99
C#CCNc1cc(C)nc2ncnn12	i	i	i	i
COC(=O)C1CCN(C(=O)COC(=O)C2CCN(S(=O)(=O)c3ccc(C)c(C)c3)CC2)CC1	i	nt	i	i
CCN1C=C(Cc2ccc(F)cc2)C2=C(C1)C(c1ccc(F)cc1)C(C#N)=C(N)O2 (configuration not stated)	i	i	i	99.1
CCCCc1ccc(S(=O)(=O)Nc2nnc(C)s2)cc1	i	i	i	i
O=c1c2ccccc2[nH]c(=S)n1CCCN1CCOCC1	i	i	i	87
CCNC(=O)CCS(=O)(=O)c1ccc2ccccc2c1	i	i	i	99
O=c1c2ccccc2nc2n1C(CBr)CS2 (configuration not stated)	i	i	i	i
CCC(C)NC(=O)c1cnn2c1NC(c1ccc3c(c1)OCO3)CC2C(F)(F)F (configuration not stated)	i	i	i	i
Cc1ccc(CNC(=O)Nc2ccc(F)cc2F)n1C	i	30.3	i	i
COC(=O)c1ccc2nc(C)cc(Nc3ccc(N(C)C)cc3)c2c1	i	i	i	99
SMILES	HIF act	M18AAP inhibitor	Mot1-301 SUMO	ALR inh
Nc1ccc2nc(CCCCCCc3nc4ccc(N)cc4[nH]3)[nH]c2c1	i	i	i	i
Cc1ccc(Nc2c(-c3ccc(C)o3)nc3cnccn23)cc1	i	i	i	nt
CCC1CCc2sc(C(=O)NCC3CCCO3)cc2C1 (configuration not stated)	nt	nt	i	i
COc1ccc(N2C(=O)CSC2c2ccccc2F)c(OC)c1 (configuration not stated)	i	i	i	i
O=C(C1CCC(Cn2c(=S)[nH]c3ccccc3c2=O)CC1)N1CCN(c2ccccc2)CC1 (configuration not stated)	i	i	i	nt
COc1ccc(N2CCN(CCNC(=O)CCNS(=O)(=O)c3cccs3)CC2)cc1	i	i	i	93
COc1cc(/C=C2/C(=N)N3C(=NC2=O)SN=C3S(C)(=O)=O)ccc1OS(=O)(=O)c1ccc(C)cc1	i	i	i	i
CCN1CCN(C(=O)CCCn2c(C)c3cnn(-c4ccccc4)c(=O)c3c2C)CC1	i	i	332.4	nt
O=C(NNC(=O)c1ccc2c(c1)OCO2)NC1CCCCC1	i	30	i	i
Cc1[nH]n(-c2ccccc2)c(=O)c1-c1ccccc1	i	i	i	i
CCN1C(=NCCOC)N[C@@H](c2ccccc2)[C@H](C(=O)OC)[C@H]1C	nt	nt	i	i
Cc1ccc2nc(-c3cccc(N)c3)[nH]c2c1	i	i	i	99
Cc1nc(SCC(=O)NCc2ccco2)c2c3c(sc2n1)CCCC3	i	i	nt	97
COc1cccc(-c2nc(CS(=O)CC(=O)NCCc3ccccc3)c(C)o2)c1 (configuration not stated)	i	i	i	99

Assay outcomes as filed in PubChem BioAssay.
